Screening results as filed in PubChem BioAssay.
VACV Venus inh – vaccinia inhibition (Venus reporter); Vaccinia virus Venus reporter expression, fluorescence; Potency, µM (highest dose often 36.5 µM), usual class: inhibitors; hit rate 0.46% among 330,000; AID 720580; calls by dose curve; tested in A549 cells; note: nearly all actives have a fitted effect of over 30% in size
FBPA Giardia inh – Giardia lamblia aldolase inhibition. hit rate 0.71% among 290,000. purified Giardia FBPA. Potency, µM (titrated, usually from 59.6 µM), actives largely listed as inhibitors; active = well fitted inhibition curve with a large enough effect; inconclusive = small, poorly fitted or top-dose-only effect, or effect the other way; note: nearly all actives have a fitted effect of over 55% in size
Target sequence (A8B2U2 whole entry, looked up): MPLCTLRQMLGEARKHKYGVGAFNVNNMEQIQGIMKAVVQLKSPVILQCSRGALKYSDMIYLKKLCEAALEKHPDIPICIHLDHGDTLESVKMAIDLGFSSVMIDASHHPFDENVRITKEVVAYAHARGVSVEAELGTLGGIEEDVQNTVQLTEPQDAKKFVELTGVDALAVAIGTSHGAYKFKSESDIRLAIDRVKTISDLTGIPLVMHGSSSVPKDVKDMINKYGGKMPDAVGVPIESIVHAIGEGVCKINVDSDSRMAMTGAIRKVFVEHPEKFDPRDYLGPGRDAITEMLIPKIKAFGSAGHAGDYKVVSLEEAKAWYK
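40 nM FBPA preincubated 10 min at RT with compound (up to 57.5 uM final), then substrate plus GAPDH/TPI/NAD/arsenate coupling and diaphorase/resazurin added. Fluorescence read after 20 min at RT, 525/598 nm.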
Vaccinia mCherry – inhibitors of vaccinia virus infection (mCherry reporter signal). Vaccinia virus mCherry reporter infection, fluorescence. Potency, µM (titrated, usually from 36.5 µM), hits mostly inhibitors. hit rate 0.63% among 310,000. AID 720579; calls by dose curve; tested in A549 cells; note: nearly all actives have a fitted effect of over 35% in size
FMDV antiviral – antivirals against foot and mouth disease virus | AID 1159524 | FMDV antiviral cell-based qHTS | hit rate 1.2% among 410,000 | Potency, µM (top dose mostly 57.9 µM), most hits filed as inhibitors; calls by dose curve; tested in HEK293T cells; note: read-out not given here; nearly all actives have a fitted effect of over 45% in size
Each line names hits and unclear results; the compound was inactive in the other large screens. An excerpt weighted towards active compounds, which were near 2.2% of everything screened.

CC(c1ccc(N(C)C)cc1)c1ccnc2ccccc12 (stereo not drawn)	none (no result: FBPA Giardia inh, FMDV antiviral)
CCN(CC)S(=O)(=O)c1cc([N+](=O)[O-])ccc1NNC(=O)Nc1ccc(Cl)c(Cl)c1	VACV Venus inh 15.8µM, Vaccinia mCherry inconclusive, FMDV antiviral inconclusive
COc1ccc(OC2C(O)COC2/C=C/c2ccccc2)cc1 (stereo not drawn)	none (no result: VACV Venus inh, Vaccinia mCherry, FMDV antiviral)
COc1ccc(C(C)(C)C)cc1S(=O)(=O)N1CCC(C(N)=O)CC1	none
Cc1nc2c(OCc3ccc(C#N)cc3)cccn2c1N(C)Cc1cccs1	FMDV antiviral 28µM (no result: FBPA Giardia inh)
CCc1cc(C(=O)NCC2Cc3cc(C)cc(-c4cc(C(C)=O)ccc4F)c3O2)n(C)n1 (stereo not drawn)	none (no result: FBPA Giardia inh)
O=C(Nc1ccc(Cl)c(Cl)c1)c1ccccc1	none (no result: FBPA Giardia inh)
COc1ccc([C@H]2C[C@H](O)[C@@H](n3cc(-c4ccc(F)cc4)nn3)CN2Cc2cccs2)cc1	VACV Venus inh 10µM, Vaccinia mCherry 10µM, FMDV antiviral inconclusive (no result: FBPA Giardia inh)
COc1cccc(NC(=O)c2cnc(SCC(=O)N3CCOCC3)n(C)c2=O)c1	FMDV antiviral 22µM (no result: FBPA Giardia inh)
C(=C\c1sc(Nc2ccccc2)n[n+]1-c1ccccc1)/c1ccccc1	VACV Venus inh 8.91µM, Vaccinia mCherry inconclusive, FMDV antiviral 6.31µM (no result: FBPA Giardia inh)
O=C(C[n+]1ccccc1Br)c1ccc(Cl)cc1	none (no result: FBPA Giardia inh, FMDV antiviral)
COC(=O)C1=C(C)NC(C)=C(C(=O)OCCCN2CCC(c3ccccc3)(c3ccccc3)CC2)C1c1cccc([N+](=O)[O-])c1 (stereo not drawn)	none (no result: FBPA Giardia inh)
COc1ccc(NC(=O)C2CCC(C(C)(C)C)CC2)cc1S(=O)(=O)N1CCCCC1 (stereo not drawn)	VACV Venus inh inconclusive, FMDV antiviral 17.8µM
COC(=O)c1c(NC(=O)/C=C/C(=O)O)sc(C)c1-c1ccc(C(C)C)cc1	FBPA Giardia inh inconclusive, FMDV antiviral 14.1µM
O=C(c1ccccc1-n1cccn1)N1CCOc2ccc(CN3CCOCC3)cc2C1	none (no result: FBPA Giardia inh)
O=C(Nc1cccc(-c2csc(Nc3cccc(C(F)(F)F)c3)n2)c1)c1ccccc1	VACV Venus inh inconclusive, Vaccinia mCherry inconclusive, FMDV antiviral inconclusive
CC[C@]12c3[nH]c4ccc(Cl)cc4c3CCN1C(=O)[C@@H](CC(=O)NCC13CC4CC(CC(C4)C1)C3)C[C@@H]2C(=O)N1CCN(C(=O)c2ccco2)CC1	VACV Venus inh 14µM, Vaccinia mCherry 11µM, FMDV antiviral inconclusive (no result: FBPA Giardia inh)
c1ccc(N2CCN(c3nnc(Cc4cccnc4)c4ccccc34)CC2)nc1	FMDV antiviral 10µM (no result: VACV Venus inh, Vaccinia mCherry)
CCOC(=O)[C@]12Cc3cc(Cl)ccc3[C@H]1N(CC(=O)OC)C(=O)c1ccccc12	VACV Venus inh inconclusive, Vaccinia mCherry inconclusive, FMDV antiviral 10µM (no result: FBPA Giardia inh)
O=C(COc1ccccc1)NNc1c2ccccc2nc2ccccc12	VACV Venus inh inconclusive, FMDV antiviral 25.1µM (no result: Vaccinia mCherry)
COc1ccc(-c2cc(C(=O)O)c(C)o2)cc1OC	FMDV antiviral 13µM (no result: VACV Venus inh, Vaccinia mCherry)
CCOc1ccc(N(C)S(=O)(=O)c2cc(-c3cc(C)no3)ccc2C)cc1	FMDV antiviral 20µM (no result: VACV Venus inh, Vaccinia mCherry)
CCC(C)CC(C)CC(C)C(=O)/C=C(/O)C(C)CC(C)C/C=C/C(C)C(O)C(C)C(O)CC1CCC(C)(C)O1 (stereo not drawn)	none (no result: VACV Venus inh, Vaccinia mCherry, FMDV antiviral)
Cc1cc2c(cc1C)N(C(=O)CCl)CCN2C(=O)CCl	FMDV antiviral 8.91µM (no result: FBPA Giardia inh)
N#CCCn1cc(CNCc2cccnc2)c(-c2ccccc2)n1	none (no result: FBPA Giardia inh, FMDV antiviral)
Cc1cccc(-n2ncc3c(N4CCCCCC4)ncnc32)c1	FMDV antiviral 16µM (no result: FBPA Giardia inh)
COc1ccc(C(=O)/C=C/C(=O)N(CC(=O)NC2CCCCC2)CC2CCCO2)c(O)c1 (stereo not drawn)	FMDV antiviral 7.94µM (no result: VACV Venus inh, Vaccinia mCherry)
Cc1oc(-c2ccccc2NC(=O)C2CCC2)nc1CNC(=O)c1ccccn1	none (no result: FBPA Giardia inh)
CCn1c(-c2cccnc2)nc2cc(NC(=O)COC)cc(C(=O)N3CC[C@@H]4CCCC[C@H]4C3)c21	none (no result: FBPA Giardia inh)
O=C(NNc1ccccc1[N+](=O)[O-])Nc1ccc(Cl)c(Cl)c1	none
Cc1cc(S(=O)(=O)NCc2nc(N3CCCC3)c3cc(Cl)ccc3n2)c(C)s1	none (no result: FBPA Giardia inh)
COc1ccc(NS(=O)(=O)c2c(F)cc(F)c(Cl)c2F)cc1S(=O)(=O)N1CCCCC1	VACV Venus inh 5.62µM, Vaccinia mCherry 3.55µM
COc1ccc2c(c1)CCc1cnc(-n3ncc(C(=O)N4CCN(CCO)CC4)c3C3CC3)nc1-2	none (no result: FBPA Giardia inh)
CCc1cccc(NC(=O)COC(=O)c2ccccc2OCc2ccccc2Br)c1	VACV Venus inh 13µM, Vaccinia mCherry inconclusive (no result: FBPA Giardia inh, FMDV antiviral)
CC(C)(C)S(=O)N1Cc2ccc(CO)cc2[C@H]1CCO (stereo partly drawn)	none (no result: FBPA Giardia inh)
Cc1cc(-c2csc(N)n2)c(C)n1CCC(C)C	FMDV antiviral 22µM (no result: Vaccinia mCherry)
Cc1cnc(C)c(-c2ccc3c(c2)CC(CNC(=O)Cc2c(C)[nH]c4ccccc24)O3)n1 (stereo not drawn)	VACV Venus inh inconclusive, Vaccinia mCherry inconclusive (no result: FBPA Giardia inh)
Cc1oc(-c2ccccc2F)nc1CS(=O)(=O)CC(=O)N1CCN(c2ccc(Cl)cc2)CC1	VACV Venus inh inconclusive, Vaccinia mCherry inconclusive, FMDV antiviral 16µM (no result: FBPA Giardia inh)
COc1ccc(CN2Cc3cnnn3-c3ccccc3C2c2ccccc2)cc1 (stereo not drawn)	VACV Venus inh inconclusive, Vaccinia mCherry inconclusive (no result: FBPA Giardia inh)
COc1ccc(-n2c(O)c(/C=C3\C=Nc4ccc(Br)cc43)c(=O)[nH]c2=O)cc1	FMDV antiviral 16µM
Cc1cccc(/C=C2\CCC(=C3SCCCS3)C2=O)c1	VACV Venus inh inconclusive
CSc1ncccc1C(=O)NCC1Cc2cc(-c3cnccn3)ccc2O1 (stereo not drawn)	none (no result: FBPA Giardia inh)
O=Cc1ccc(Sc2nnc(-c3ccccc3)o2)c([N+](=O)[O-])c1	none (no result: VACV Venus inh, Vaccinia mCherry)
CCOc1ccc(NS(=O)(=O)c2cc(NC(=O)c3cccc(C)c3)ccc2Cl)cc1	VACV Venus inh 13µM, Vaccinia mCherry inconclusive
CN1CCN(c2cc(N3CCCC3)c([N+](=O)[O-])cc2F)CC1	none
O=C1NC(=S)N/C1=C/c1cccc2ccccc12	none (no result: VACV Venus inh, Vaccinia mCherry)
CC(=O)N1CCc2c(sc(NC(=O)C3CC3)c2-c2nc3ccccc3s2)C1	VACV Venus inh inconclusive, Vaccinia mCherry inconclusive, FMDV antiviral 25.1µM
COc1cccc(N2CCN(c3ncnc4c3cnn4-c3ccc(C)cc3C)CC2)c1	VACV Venus inh inconclusive, Vaccinia mCherry 14µM, FMDV antiviral 4µM
COc1ccccc1N/C(N)=N/c1nc(C)cc(C)n1	FMDV antiviral inconclusive (no result: VACV Venus inh, Vaccinia mCherry)
CC(C)(C)c1ccc(/C=C(\c2nc3ccccc3[nH]2)S(=O)(=O)c2ccccc2)cc1	VACV Venus inh inconclusive, Vaccinia mCherry 14.1µM, FMDV antiviral 20µM (no result: FBPA Giardia inh)
CN(Cc1ccc(Cl)c(Cl)c1)C(C(=O)NCc1ccccc1)c1ccc(C(F)(F)F)cc1 (stereo not drawn)	VACV Venus inh inconclusive, Vaccinia mCherry 11µM (no result: FBPA Giardia inh)
COc1ccc(Cn2nnnc2CN2CCC(c3nc4ccccc4s3)CC2)cc1	FMDV antiviral 20µM (no result: VACV Venus inh, Vaccinia mCherry)
C[S+](C)CC(=O)c1ccc2ccccc2c1	none (no result: FBPA Giardia inh, FMDV antiviral)
CCOCC(O)CNc1ccccc1 (stereo not drawn)	none
FC(F)(F)c1cnc(NNC(=S)Nc2ccccc2)c(Cl)c1	FMDV antiviral inconclusive (no result: FBPA Giardia inh)
O=c1c2ccccc2nc(/C=C/c2cccc([N+](=O)[O-])c2)n1CCO	none
Cc1ccc(C(=O)Nc2sc(C)c(-c3ccccc3)c2C(N)=O)cc1[N+](=O)[O-]	FMDV antiviral 1.8µM
COc1ccc(-c2ccc(C(c3c(C)[nH][nH]c3=O)c3c(C)[nH][nH]c3=O)o2)c([N+](=O)[O-])c1	FBPA Giardia inh 6.3µM (no result: FMDV antiviral)
COc1cc(C(=O)Oc2ccccc2/C=N/NC(=O)c2ccc(C)c(Cl)c2)cc(OC)c1OC	VACV Venus inh inconclusive, Vaccinia mCherry 5.01µM
Cc1ccc(NC(=O)c2ccc3c(c2)OCCO3)nc1	FMDV antiviral 16µM (no result: FBPA Giardia inh)
CCOC(=O)C1CCCN(C(=O)c2cc3nc(-c4ccc5c(c4)OCO5)cc(C(F)(F)F)n3n2)C1 (stereo not drawn)	FMDV antiviral 35.5µM (no result: VACV Venus inh, Vaccinia mCherry)
